Compound activity: PubChem BioAssay, The Scripps Research Institute Molecular Screening Center
ADAM10 inh = human ADAM10 inhibitors, primary screen, biochemical, QFRET, HTS | inhibition, % at 7 µM | Disintegrin and metalloproteinase domain-containing protein 10 (Homo sapiens), O14672 | hit rate 0.62% among 370,000 | recombinant ADAM10, EDANS/DABCYL FRET peptide cleavage, 3 h;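 active means inhibition above a per-campaign cutoff equal to the mean of compounds falling between control-based bounds plus 3 SD, cut at about 20% in these data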
proKLK7 act = proKLK7 zymogen activators, primary screen, biochemical, fluorescence intensity. Kallikrein-7 (Homo sapiens), P49862. purified proKLK7, EDANS-DABCYL substrate fluorescence; 100% is mature enzyme control, 0% vehicle. activation, % at 7 µM. hit rate 0.9% among 370,000. AID 652039, 2013;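 active means activation above the mean of all tested compounds plus 3 SD, computed per campaign excluding outliers beyond control limits, cut at about 13% in these data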
PLCb3 inh = human PLC-beta3 inhibitors, primary screen, biochemical, fluorescence; inhibition, % at 12.2 µM; 1-phosphatidylinositol 4,5-bisphosphate phosphodiesterase beta-3 (Homo sapiens), Q01970; hit rate 0.18% among 370,000; Purified PLC-beta3, fluorogenic substrate; in the data active means inhibition above about 11%
ADAM17 inh = ADAM17 inhibitors, primary screen, biochemical, QFRET; inhibition, % at 6.95 µM; recombinant ADAM17, EDANS/DABCYL FRET peptide cleavage; Disintegrin and metalloproteinase domain-containing protein 17 (Homo sapiens), P78536; hit rate 0.83% among 370,000;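 active means inhibition above the mean of compounds lying between control limits plus 3 SD, set per campaign, cut at about 8.5% in these data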
Target sequence (P78536 215-824 limits assumed): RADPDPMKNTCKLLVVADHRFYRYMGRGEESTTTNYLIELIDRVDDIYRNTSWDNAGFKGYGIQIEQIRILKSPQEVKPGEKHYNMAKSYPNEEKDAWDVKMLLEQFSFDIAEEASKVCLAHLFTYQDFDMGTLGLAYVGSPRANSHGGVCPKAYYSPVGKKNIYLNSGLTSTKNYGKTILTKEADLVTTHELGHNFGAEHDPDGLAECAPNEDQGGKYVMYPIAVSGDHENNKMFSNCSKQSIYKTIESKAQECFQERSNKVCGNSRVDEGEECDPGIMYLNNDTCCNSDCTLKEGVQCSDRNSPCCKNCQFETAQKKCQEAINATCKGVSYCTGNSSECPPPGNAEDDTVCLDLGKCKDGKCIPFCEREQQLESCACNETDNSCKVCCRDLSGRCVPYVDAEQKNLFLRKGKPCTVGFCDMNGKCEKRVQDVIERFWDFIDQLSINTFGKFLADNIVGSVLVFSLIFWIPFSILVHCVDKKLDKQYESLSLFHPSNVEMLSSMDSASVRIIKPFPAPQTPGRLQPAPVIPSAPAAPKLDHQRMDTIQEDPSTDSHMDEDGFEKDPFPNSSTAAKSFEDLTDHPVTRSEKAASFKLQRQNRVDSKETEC
PLCg1 inh = PLC-gamma1 enzyme inhibitors, primary screen, biochemical, fluorescence, purified enzyme; 1-phosphatidylinositol 4,5-bisphosphate phosphodiesterase gamma-1 (Homo sapiens), P19174; fluorogenic substrate; inhibition, % at 12.2 µM; hit rate 0.84% among 370,000; in the data active means inhibition above about 9.5%
ADAM10 confirm = human ADAM10 inhibitors, confirmation, biochemical, QFRET, triplicate; shares compounds with ADAM10 inh; ADAM10 QFRET peptide cleavage, EDANS fluorescence; inhibition, % at 6.95 µM; hit rate 1% among 2,100; AID 743208, 2013;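 active means inhibition above about 20% chosen separately for each screening run, limit read from the data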
ADAM17 counter = ADAM17 inhibitors, counter-screen for ADAM10 exosite inhibitor project, biochemical, QFRET, high throughput | shares compounds with ADAM10 inh | ADAM17 QFRET peptide cleavage, EDANS fluorescence | inhibition, % at 6.95 µM | hit rate 0.5% among 2,100 | AID 743214, 2013;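 active means mean triplicate inhibition above the solvent-only control wells' mean plus 3 SD, cut at about 12% in these data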
ADAM10 ctr = ADAM10 inhibitors, counter-screen for ADAM17 exosite inhibitor project, biochemical, FRET, human ADAM10 | shares compounds with ADAM17 inh | inhibition, % at 6.95 µM | hit rate 47% among 2,900 | recombinant ADAM10, EDANS/DABCYL FRET peptide cleavage, 3 h | AID 743256, 2014;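 active means mean inhibition over the triplicate runs exceeds the activity threshold set in the earlier primary screen, cut at about 20% in these data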
ADAM17 confirm = ADAM17 inhibitors, hit retest, confirmation, biochemical, QFRET peptide cleavage; shares compounds with ADAM17 inh; inhibition, % at 6.95 µM; hit rate 65% among 2,900; recombinant ADAM17, EDANS/DABCYL QFRET peptide cleavage; AID 743257, 2014;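 active means mean inhibition across replicates above the hit cutoff set in the primary screen, cut at about 8.5% in these data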
A number is an active result. A selection: hits, their analogues and other compounds. The true share with any hit is near 2.9%.

For O=C(NC(c1ccccc1)c1c(O)ccc2ccccc12)c1ccccc1Cl (stereo not drawn) the results were ADAM10 inh 21.4, proKLK7 act inactive, PLCb3 inh inactive, ADAM17 inh 10.5, PLCg1 inh inactive, ADAM10 confirm inactive, ADAM17 counter inactive, ADAM10 ctr inactive and ADAM17 confirm 8.7.
For CC(OC(=O)c1cccc(S(=O)(=O)Nc2cccc(C(F)(F)F)c2)c1)C(=O)Nc1ccc2c(c1)OCCO2 (stereo not drawn) the results were ADAM10 inh 28, proKLK7 act inactive, PLCb3 inh inactive, ADAM17 inh 9.2, PLCg1 inh inactive, ADAM10 confirm inactive, ADAM17 counter inactive, ADAM10 ctr 28 and ADAM17 confirm 14.
CCOC(=O)c1ccc(OC)c(OC)c1Cl was read as ADAM10 inh inactive, proKLK7 act inactive, PLCb3 inh inactive, ADAM17 inh inactive and PLCg1 inh inactive.
`O=C(NCC1CCCCC1)c1ccc2nc([C@@H]3O[C@H](CO)[C@H](O)[C@H](O)[C@H]3O)[nH]c2c1` gave ADAM10 inh inactive, proKLK7 act inactive, PLCb3 inh inactive, ADAM17 inh inactive and PLCg1 inh inactive.
CN(C(=O)[C@@H]1CC=C[C@@H]2CCN(C3CCCCC3)C(=O)[C@@H]21)c1ccccc1 was read as ADAM10 inh inactive, PLCb3 inh inactive, ADAM17 inh inactive and PLCg1 inh inactive.
For COc1ccc(OC)c(-c2nnc3n2N=C(c2ccc(OC)c(OC4CCCC4)c2)CS3)c1 the results were ADAM10 inh 31, proKLK7 act inactive, PLCb3 inh inactive, ADAM17 inh 17, PLCg1 inh inactive, ADAM10 confirm inactive, ADAM17 counter inactive, ADAM10 ctr inactive and ADAM17 confirm inactive.
C=CC[C@@H](CC(=O)N[C@@H](CO)Cc1ccccc1)C(=O)N[C@@H](COC(=O)[C@H](CC=C)CC(=O)OC(C)(C)C)Cc1c[nH]c2ccccc12 was read as ADAM10 inh inactive, proKLK7 act inactive, PLCb3 inh inactive, ADAM17 inh inactive and PLCg1 inh inactive.
For CCOC(=O)c1ccc(NC(=O)COC(=O)c2cccc(Oc3ccccc3)c2)cc1 the results were ADAM10 inh 28, proKLK7 act inactive, PLCb3 inh inactive, ADAM17 inh 13, PLCg1 inh inactive, ADAM10 confirm inactive, ADAM17 counter inactive, ADAM10 ctr 27 and ADAM17 confirm 14.
For CN(C)S(=O)(=O)c1cccc(NC(=O)COC(=O)c2cn(-c3ccccc3)nc2-c2ccccc2)c1 the results were ADAM10 inh 29, proKLK7 act inactive, PLCb3 inh inactive, ADAM17 inh 11, PLCg1 inh inactive, ADAM10 confirm inactive, ADAM17 counter inactive, ADAM10 ctr 31 and ADAM17 confirm 19.
Screening CCCC1CCC2(CC1)CCC2OC(=O)Nc1ccc(F)cc1 (stereo not drawn) returned ADAM10 inh inactive, PLCb3 inh inactive, ADAM17 inh inactive and PLCg1 inh inactive.
Screening CCc1ccc(NC(=O)CO/N=C(\C)c2cc3ccccc3o2)cc1 returned ADAM10 inh 24, proKLK7 act inactive, PLCb3 inh inactive, ADAM17 inh 13, PLCg1 inh inactive, ADAM10 confirm inactive, ADAM17 counter inactive, ADAM10 ctr inactive and ADAM17 confirm 13.
`Cc1ccc(NC(=O)C(OC(=O)c2ccc(NC(N)=O)cc2)c2ccccc2)cc1Cl` (stereo not drawn) gave ADAM10 inh 32, proKLK7 act inactive, PLCb3 inh inactive, ADAM17 inh 18, PLCg1 inh inactive, ADAM10 confirm inactive, ADAM17 counter inactive, ADAM10 ctr inactive and ADAM17 confirm 9.7.
Screening O=C1CC(N(CCc2ccccc2)C(=S)Nc2cc(Cl)ccc2Cl)C(=O)N1c1c(Cl)cccc1Cl (stereo not drawn) returned ADAM10 inh 20.9, proKLK7 act inactive, PLCb3 inh inactive, ADAM17 inh 12.1, PLCg1 inh inactive, ADAM10 confirm inactive, ADAM17 counter inactive, ADAM10 ctr 23.5 and ADAM17 confirm 12.9.
Screening CCOC(=O)N1CCN(Cc2cc(Cl)c3cccnc3c2O)CC1 returned ADAM10 inh inactive, proKLK7 act inactive, PLCb3 inh inactive, ADAM17 inh inactive and PLCg1 inh inactive.
CCOc1ccc(-n2c(SCC(=O)Nc3ccc(S(=O)(=O)Nc4nccs4)cc3)nnc2-c2ccc(C(C)(C)C)cc2)cc1 was read as ADAM10 inh 22, proKLK7 act inactive, PLCb3 inh inactive, ADAM17 inh 12, PLCg1 inh inactive, ADAM10 confirm inactive, ADAM17 counter inactive, ADAM10 ctr 40 and ADAM17 confirm 21.
`CCOC1=C2[C@@H](CN(S(=O)(=O)c3ccc(C)cc3)[C@H]2c2cccc3ccccc23)[C@H]2C(=O)N(Cc3ccccc3)C(=O)[C@H]2C1` gave ADAM10 inh 25, proKLK7 act inactive, PLCb3 inh inactive, ADAM17 inh 8.8, PLCg1 inh inactive, ADAM10 confirm inactive, ADAM17 counter inactive, ADAM10 ctr 21 and ADAM17 confirm 14.
Screening COc1cccc(OC(=O)c2ccccc2)c1OC(=O)c1ccccc1 returned ADAM10 inh 27.1, proKLK7 act inactive, PLCb3 inh inactive, ADAM17 inh 15.2, PLCg1 inh inactive, ADAM10 confirm inactive, ADAM17 counter inactive, ADAM10 ctr inactive and ADAM17 confirm inactive.
O=C(N/C=N/OCc1ccc(Cl)cc1Cl)NOCc1ncc(C(F)(F)F)cc1Cl was read as ADAM10 inh 20, proKLK7 act inactive, PLCb3 inh inactive, ADAM17 inh 11, PLCg1 inh inactive, ADAM10 confirm inactive and ADAM17 counter inactive.
